From PubChem BioAssay (NCI)
About 83,000 compounds went through this panel and 20% of them were active in at least one assay; those are over-represented in the sample as a whole.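 Step 1: grow cells in 96-well plates. Step 2: add test compound at a single concentration. Step 3: incubate 48 h. Step 4: record percent growth.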 Active and inactive are the calls of the source.

Tested on: HS 578T breast
Assay: NCI-60 one-dose screen, 48 h (100 = growth as untreated, 0 = no growth, -100 = all killed)
Settings: 10 µM unless noted
Procedure: Growth inhibition of the HS 578T human tumor cell line is measured as a screen for anti-cancer activity. Cells are grown in 96 well plates and exposed to the test compound for 48 hours. Compounds are tested at a single concentration, which is 10^-5 M for most compounds. The reported endpoint is percent growth (GI% or GIPRCNT), where numbers from 0 - 100% represent growth inhibition, and numbers from -100% - 0 represent cell death. For example, a value of 40 represents 60% growth inhibition. A value of 0 means no net growth occurred over the course of the experiment. A value of -40 indicates 40% of cells at the beginning of the experiment died by the end of the experiment. A value of -100 means all cells are dead at the end of the experiment.
NCI-60 Human Tumor Cell Lines Screen was performed using the standard one-dose NCI protocol, which is described in more detail at https://dtp.cancer.gov/discovery_development/nci-60/default.htm.
Compounds with GIPRCNT values below 10 were considered active. Activity score was based on GIPRCNT using the following formula: […]
Score is 0 for GIPRCNT values of 100 or above, 50 for GIPRCNT values of 0, and 100 for GIPRCNT values of -100.

Structure (SMILES) | growth
CC(/C=C/C=C(\C)[C@H](O)[C@H](C)C(=O)O[C@H]1C[C@H](C)C=C2C=C[C@@]3(C)O[C@@H](O)CC(=O)[C@]3(C)[C@H]21)=C\C=C\C(=O)O | -3.26% (active)
O=C1c2ccccc2C(=O)c2c(NCCN=Cc3c(O)ccc4ccccc34)cccc21 | 82.7% (inactive)
C#C[C@@]1(O)[C@@H](CO)O[C@@H](n2cc(Br)c3c(Cl)ccnc32)[C@@H]1O | 40.9% (inactive)
O=C(CSc1nnc(-c2ccc(Cl)cc2)o1)Nc1ccc(C(=O)/C=C/c2ccccc2)cc1 | 101% (inactive)
O=[N+]([O-])c1cccc2cc(S(=O)(=O)O)ccc12 | 107% (inactive)
CCn1cc(/C=C2\Oc3cc(OCC#N)ccc3C2=O)c2cc(OC)ccc21 | 29.4% (inactive)
C=CC(C)(O)CCC1C(=C)CCC2C(C)(C)CCCC12C (stereo not given) | 113% (inactive)
COc1ccc2c(c1)/C(=C/c1c(-c3cc(OC)c(OC)c(OC)c3Br)nc3sccn13)C(=O)N2 | 83.2% (inactive)
COc1cc(NC(C)CCCN2C(=O)c3ccccc3C2=O)c2nccc(C)c2c1OC (stereo not given) | 98.7% (inactive)
CCCCNc1cc(C(=O)O)cc(S(N)(=O)=O)c1Oc1ccccc1 | 98.5% (inactive)
O=C(O)c1ccc2nc(-c3ccc(OCCCCCOc4ccc(-c5nc6ccc(C(=O)O)cc6[nH]5)cc4)cc3)[nH]c2c1 | 82.7% (inactive)
O=S(=O)(CCN1CCOCC1)Nc1cncc(-c2ccc3ncnc(Nc4ccc(F)c(Cl)c4)c3c2)c1 | 37% (inactive)
Cc1ccc2[nH]c3nc4cccnc4c(C)c3c2c1 | 93.2% (inactive)
CN1CCN(CC(=O)N(C)c2ccc(N=C(c3ccccc3)c3c(O)[nH]c4ccc(C#N)cc34)cc2)CC1 | -2.32% (active)
COc1ccc(-n2c(-c3ccc(NC(=O)CCCl)cc3)nnc2-c2cc(OC)c(OC)c(OC)c2)cc1 | 56% (inactive)
CC12CCC3C(CCC4CC(O)CCC43C)C1C/C(=C/O)C(=O)O2 (stereo not given) | 98.4% (inactive)
CC(Cl)(CCl)CS(=O)(=O)c1ccc(Cl)cc1 (stereo not given) | 97.3% (inactive)
COc1cc(Br)c(-c2nc(-c3ccccc3)c(-c3ccccc3)n2Cc2ccccc2)cc1OC | 88.7% (inactive)
CC(C)CCC[C@@H](C)[C@H]1CC[C@H]2[C@@H]3CC=C4N(c5ccccc5)C(=O)CC[C@]4(C)[C@H]3CC[C@]12C | 109% (inactive)
CN1CCN(Cn2nc(-c3cc(Cl)cc(Cl)c3Cl)n(/N=C/c3ccc(Cl)cc3)c2=S)CC1 | 112% (inactive)

Structure (SMILES) | growth
CCOc1ccccc1C(=O)N1CCN(c2cc(Cl)cc(Cl)c2)CC1 | 41.3% (inactive)
COc1ccc(-c2nnc(NC(=O)CN3CCN(c4cc5c(cc4F)c(=O)c(C(=O)O)cn5C4CC4)CC3)s2)cc1OC | 91.5% (inactive)
COC(=O)c1oc2c(C(C)=O)c(OCCCN(C)C)ccc2c1C | 97.3% (inactive)
CCCCCn1ncc(-c2c(O)c(O)cc3c(O)c(-c4c(C)cc5c(-c6cnn(CCCCC)n6)c(O)c(O)cc5c4O)c(C)cc23)n1 | 31% (inactive)
Nc1nc2ccc(CNc3ccc(C(=O)NC(CC(=O)O)C(=O)O)cc3)cc2c(=O)[nH]1 (stereo not given) | 97.5% (inactive)
Cc1ccc2nc(-c3ccc(-n4on4-c4ccc(/C=C/c5ccc(-n6on6-c6ccc(-c7nc8ccc(C)cc8s7)cc6)cc5S(=O)(=O)O)c(S(=O)(=O)O)c4)cc3)sc2c1 | 116% (inactive)
CC(C)(CCN=C(N)Nc1ccccn1)c1ccc(C(F)(F)F)cc1 | 62.1% (inactive)
Cc1c(F)cccc1NC(=O)c1sc2nc3c(cc2c1N)CCCCC3 | 54.3% (inactive)
CCn1c(SCC(=O)c2ccc(Br)cc2)nnc1-c1cc2c([nH]c3ccccc32)c(-c2cccc(O)c2)n1 | 73.7% (inactive)
Cc1cc(C)c(O)c(C(=O)CC(Br)C(=O)O)c1 (stereo not given) | 107% (inactive)
O=c1c2ccccc2sc2c(N3CCCC3)nc3ccccc3c12 | 89.6% (inactive)
O=C(/C=C/c1ccccc1)Oc1ccc(/C=C/c2cc(OC(=O)/C=C/c3ccccc3)cc(OC(=O)/C=C/c3ccccc3)c2)cc1 | 95.9% (inactive)
Nc1ncc(-c2ccc3ncnc(Nc4ccc(F)c(Cl)c4)c3c2)cn1 | 34.6% (inactive)
C=CCn1c(SCC(=O)Nc2ccc(/C(C)=N\O)cc2)nnc1-c1cc(-c2ccc(OC)cc2)nc2ccccc12 | 46% (inactive)
Cc1cn(C2CC(N=[N+]=[N-])C(COP(=O)(O)OP(=O)(O)OP(=O)(O)O)O2)c(=O)[nH]c1=O (stereo not given) | 133% (inactive)
C#C[C@H](O)/C=C/CCCCCCC#C[C@H](O)CC[C@@H](O)C#CCCCCCC/C=C/[C@@H](O)C#C | 95.9% (inactive)
CCOC(=O)c1noc2c1CCc1c-2cn(Cc2ccc(OC)cc2)c1-c1cc(OC)c(OC)c(OC)c1 | 8.37% (active)
COc1cc(-c2nc(N)n(CC(=O)Nc3ccc(/C(C)=N\O)cc3)n2)cc(OC)c1OC | 82.1% (inactive)
CCCCOc1nc2ccc(Cl)cc2cc1/C=C/C(=O)/C=C/c1ccc(OC)cc1 | 107% (inactive)
CN(C)c1ccc(/C=c2\s/c(=C\C(=O)C(C)(C)C)[nH]c2=O)cc1 | 103% (inactive)
